Assay in all cases: NCI-60 one-dose screen, 48 h (100 = growth as untreated, 0 = no growth, -100 = all killed)
Conditions in all cases: 10 µM unless noted

Assay [1] relates to NCI-H23 lung.
Assay [2] deals with NCI-H226 lung.
For assay [3], the system named is NCI-H322M lung.
Assay [4] has as its system HOP-62 NSCLC.
Assay [5] has as its system NCI-H460 lung.
Assay [6] has as its system HOP-92 NSCLC.
Assay [7] relates to NCI-H522 lung.
For assay [8], the system named is A549/ATCC NSCLC.
Assay [9] deals with 786-0 renal.
Assay [10] deals with COLO 205 colon.
For assay [11], the system named is DU-145 prostate.
Assay [12] has as its system K-562 leukemia.
Assay [13] has as its system MDA-MB-231 breast.
The subject of assay [14] is RXF 393 renal.
Assay [15] has as its system SF-268 CNS.
In assay [16] the test system is SF-539 CNS.
Assay [17] concerns UACC-257 melanoma.
Assay [18] concerns M14 melanoma.
The subject of assay [19] is MALME-3M melanoma.
For assay [20], the system named is SF-295 CNS.

The panel holds about 83,000 compounds, 20% with a hit somewhere; the sample as a whole holds those more often.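 Negative percent growth values reflect cell death: -40 means 40% of the cells present at the start died, and -100 means all died.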 Values without a mark were called inactive. Active and inactive are the calls of the source. How the source made its calls: active means growth percent below 10; inactive means the rest.

Turning to `O=S1(=O)CCC(N(/N=C/c2ccco2)c2ccccc2)C1` (stereo not given), the growth in assay [1] was 102%; in [2], 104%; in [3] it was 102%; in assay [4] it was 104%; in assay [5], 107%; in assay [6], 96.5%. In addition, the growth was 95.5% in assay [7]; 97.9% in [8]; 103% in [9]; 117% in assay [10]; 111% in assay [11]; 123% in [12]. Besides, the growth is 112% in assay [13]; 109% in assay [14]; 102% in assay [15]; 98.1% in assay [16]; 95.1% in assay [17]; 100% in assay [18].
`Clc1ccc(-c2nc3ccccc3s2)cc1Cl`: the growth in [1] is 94.2%; in assay [2], 87.2%; in assay [3] it was 110%; in assay [4], 104%; in [5], 96.4%; in assay [6], 84.1%. Besides, the growth was 82.7% in assay [7]; 97.7% in assay [8]; 103% in assay [9]; 111% in assay [10]; 112% in [11]; 114% in assay [19]. The growth is 68% in [13]; 109% in assay [14]; 99.2% in assay [15]; 108% in assay [20]; 104% in assay [16]; 114% in [17]. In addition, the growth in assay [18] was 104%.
For `CCN(CC)c1ccc(C(=N)c2ccc(N(CC)CC)cc2)cc1`, the growth in [1] was -52.9% (active); in assay [2] it was -33.5% (active); in assay [3], 16.2%; in assay [4], -82.7% (active); in assay [5] it was -44.5% (active); in assay [6] it was -30.6% (active). Besides, the growth in assay [7] was -62.4% (active); in assay [8], 6.12% (active); in [9], -55.2% (active); in assay [10] it was -96.6% (active); in assay [12], -4.1% (active); in [19], -32.6% (active). The growth in assay [13] is -63.3% (active); in assay [14], -31.5% (active); in [20], -54.7% (active); in [16] it was -68.7% (active); in assay [17] it was -39.6% (active); in assay [18] it was -93.1% (active).
`CCOC(=O)c1ccc(NC(=O)N2CC(C)OC(C)C2)cc1` (stereo not given): the growth in assay [1] is 92%; in assay [2] it was 98.1%; in assay [3], 111%; in assay [4] it was 91.7%; in assay [5] it was 104%; in assay [6], 81.2%. Also, the growth in assay [7] is 94.6%; in assay [9], 98.6%; in assay [10], 116%; in assay [11], 111%; in assay [12], 89.9%; in assay [19] it was 101%. The growth was 96.5% in [13]; 98.6% in assay [14]; 106% in [15]; 98.5% in assay [20]; 95.8% in assay [16]; 106% in assay [17]. The growth in assay [18] is 107%.
With `COc1cc2c(=O)n(C3CCCCCC3)c3c4cc[nH]c4ncc3c2cc1OC`, the growth is 77.1% in assay [1]; 43.9% in assay [2]; 89.2% in assay [3]; 59% in [4]; 72.4% in assay [5]; 59.1% in [6]. Further, the growth is 65.4% in assay [7]; 90.2% in assay [9]; 79.9% in [10]; 78% in assay [11]; 16% in assay [12]; 113% in assay [19]. In addition, the growth in [13] was 75.5%; in assay [14], 37.7%; in assay [15], 65.6%; in assay [20], 69.7%; in [16] it was 17.1%; in assay [17], 109%. Also, the growth in assay [18] was 92.6%.
Turning to `COc1ccc(-c2cnoc2-c2ccc(OC)cc2O)cc1`, the growth in assay [1] was 29.9%; in assay [2], 78.8%; in assay [3], 74.6%; in [4], 36.9%; in assay [5] it was 7.27% (active); in assay [6], 52.1%. The growth was -16% (active) in assay [7]; 44.5% in assay [9]; 72.4% in [10]; 30.9% in assay [11]; 25% in assay [12]; 41.1% in assay [19]. In addition, the growth in assay [13] is 45.8%; in assay [14], 23.9%; in assay [15], 39.9%; in [20], 26.9%; in [16], 19.7%; in [17], 56.7%. The growth in assay [18] was 14.9%.
With `CCOC(=O)c1c(NS(=O)(=O)c2ccc(C)cc2)sc2c1CCC1(C2)OCCO1`, the growth in assay [1] is 94.2%; in [2] it was 85.8%; in [3], 99.8%; in assay [4] it was 90.7%; in [5], 100%; in [6] it was 77.1%. For the same molecule, the growth in assay [7] is 79.6%; in assay [9], 99.3%; in assay [10] it was 115%; in assay [11], 114%; in [12] it was 89.5%; in assay [19], 114%. Moreover, the growth in assay [13] was 99.7%; in assay [14], 103%; in assay [15] it was 93.6%; in assay [20] it was 93.1%; in assay [16], 93.7%; in assay [17], 96.2%. Besides, in assay [18], the growth is 104%.
For the molecule `CCN(CC)CCOC(=O)C(c1ccccc1)(c1ccccc1)C(C)C`, the growth in assay [1] is 90.2%; in [2], 92.9%; in assay [3] it was 82.3%; in [4] it was 83.2%; in assay [5], 92%; in [6], 77.7%. Also, the growth in assay [7] was 86.6%; in [8], 80%; in [10], 66.3%; in assay [11], 99%; in [12], 85.7%; in assay [19], 95.1%. The growth was 74.3% in [13]; 95.6% in assay [14]; 86.1% in assay [15]; 91.1% in assay [20]; 107% in assay [16]; 63.2% in assay [17]. Moreover, in assay [18], the growth was 106%.
